PubChem BioAssay AID1209 (Sanford-Burnham Center for Chemical Genomics, 2008)
About 810 (0.43%) of roughly 190,000 compounds were called active. This is one part of a sample in which actives are shown more often than they occur. Values without a mark were called inactive. Rule as the data show it: active = inhibition above about 50%; inactive = the rest.

Target: Mannose-6-phosphate isomerase (Homo sapiens) (UniProt P34949)
Test: MPI enzyme activity inhibition – biochemical, fluorescence intensity, coupled assay, primary screen (AID 1209);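 also: plate controls were DMSO vehicle for no effect and wells lacking substrate for full effect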
Conditions: purified PMI enzyme, at 20 µM, active compounds read high

Sequence of Mannose-6-phosphate isomerase (Homo sapiens) (P34949 whole entry, looked up): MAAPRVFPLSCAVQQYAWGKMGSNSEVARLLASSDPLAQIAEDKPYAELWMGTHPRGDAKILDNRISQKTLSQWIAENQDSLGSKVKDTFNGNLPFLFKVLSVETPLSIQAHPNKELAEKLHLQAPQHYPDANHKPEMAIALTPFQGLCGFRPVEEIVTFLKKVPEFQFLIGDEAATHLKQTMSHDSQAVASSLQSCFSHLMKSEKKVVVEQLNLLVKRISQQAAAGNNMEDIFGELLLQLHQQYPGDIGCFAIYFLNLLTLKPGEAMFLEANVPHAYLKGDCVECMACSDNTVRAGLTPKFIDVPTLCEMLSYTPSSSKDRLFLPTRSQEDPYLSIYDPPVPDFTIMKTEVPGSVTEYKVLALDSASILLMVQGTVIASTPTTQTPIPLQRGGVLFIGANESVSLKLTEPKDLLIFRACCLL

SMILES	inhibition
COc1ccccc1OCC(=O)NNC(=O)c1c(-c2ccccc2Cl)noc1C	-14.6%
CC(C)CCOc1ccc(C(=O)C[N+]2(C)CCOCC2)cc1	81.8% (active)
Cc1ccc(C)c(NC2=CC(=O)CC(C)(C)C2)c1C#N	-12%
CC(C(=O)N1CCCCC1)n1sc2ccccc2c1=O (configuration not stated)	-2.6%
CC(C)c1nc(SCC(=O)c2ccccc2)c2c(=O)n(C)c(=O)n(C)c2n1	5.8%
CC(C)n1nc(C(=O)Nc2nnc(SCc3c(Cl)cccc3Cl)s2)c2ccccc2c1=O	7.2%
COc1cc(O)c2c(c1)OC(c1ccc(O)cc1)CC2=O (configuration not stated)	-1.3%
Cc1nnc(NC(=O)c2c(-c3ccccc3)noc2C)s1	0.7%
Nc1c(NC2CCCCC2)c2ccccc2oc1=O	9.2%
Cc1ccc(S(=O)(=O)N2CCC(C(=O)N[C@H](C(=O)NCc3ccco3)C(C)C)CC2)cc1	-3.1%
Cn1c(=O)cc(-c2ccccc2)c2ccccc21	1.5%
Cc1ccc(S(=O)(=O)/N=C2/C=C(Sc3ncn[nH]3)C(=O)c3ccccc32)cc1	101% (active)
CCOC(=O)C1=C(C)Nc2ccccc2N=C1NC(=O)Cc1ccc(OC)cc1	1.1%
Cc1cc2n(n1)SC(Nc1ccccc1)N2 (configuration not stated)	24.7%
COc1ccc2cc(CN(CC3CCCO3)C(=O)Nc3ccccc3OC)c(=O)[nH]c2c1 (configuration not stated)	3.2%
CC1=C(C)/C(=N/OC(=O)c2cccc([N+](=O)[O-])c2)C=CC1=O	4.4%
O=C(O)CCCC(=O)Nc1cc([N+](=O)[O-])ccc1O	9.3%
CCOC(=O)Nc1ccc(OCc2nnc3c4ccccc4c(C)nn23)cc1	3.7%
Cc1ccccc1NC(=O)c1sc(NC(=O)COc2ccccc2)c(C#N)c1C	5.1%
COc1ccc(/C=N/Nc2nc(N3CCCC3)nc(N3CCCC3)n2)cc1O	-10.3%
O=C(Cc1ccc(F)cc1)OCC(=O)c1cc2ccccc2o1	9%

SMILES	inhibition
COc1cccc(CNc2ccc(N3CCCCC3)cc2)c1OC	65.1% (active)
COc1ccc2nc(C(C)O)[nH]c2c1 (configuration not stated)	5.1%
CCCCNc1nc(NC)nc(Cl)c1SC	0.4%
S=c1[nH]ncn1/N=C/c1ccccn1	5.3%
C=CCOc1ccc(CNc2ccc3[nH]c(=O)[nH]c3c2)cc1OC	81.1% (active)
Cc1cc(C)nc(SCc2nnc(SCC(=O)Nc3cc(C(F)(F)F)ccc3Cl)o2)n1	3%
COc1cc(NC(=O)CN2C(=O)CN(C)C2=O)c(C)cc1[N+](=O)[O-]	-9.8%
Cc1cccnc1Nc1nc(-c2ccc(O)cc2)cs1	-10.5%
CC(C)(C)N(CC#CCC(O)(c1ccccc1)C1CCCC1)CCO (configuration not stated)	30.4%
CCN1C(=O)/C(=C2\SC(=S)N(c3c(C)n(C)n(-c4ccccc4)c3=O)C2=O)c2ccccc21	14.5%
O=C(CSc1ncn[nH]1)Nc1ccc(Br)cc1F	6%
COc1ccc(OCc2nnc3n2N=C(c2ccc(OC)cc2)CS3)cc1	-9.9%
Cc1cc(C)n(C(=O)c2c([N+](=O)[O-])c(C)nn2C)n1	1.5%
COc1cc2c(=O)c(-c3ccc(O)cc3)coc2cc1OC1OC(CO)C(O)C(O)C1O (configuration not stated)	3.2%
COc1ccc(NS(=O)(=O)c2ccc(N3CCCC3)c(NC(=S)Nc3ccc(SC(F)F)cc3)c2)cc1	59% (active)
CC(C)Oc1ccc(OCCn2c(=S)[nH]c3c(N)ncnc32)cc1	54.9% (active)
CCCn1c(CNS(=O)(=O)c2ccc(C)cc2)nc2ccccc21	83.3% (active)
CCOP(=O)(OCC)C(Nc1ccc(C)cc1)c1ccco1 (configuration not stated)	-14.5%
CN1CCc2cccc3c2[C@H]1Cc1ccc(O)c(O)c1-3	79.7% (active)
COC(=O)c1ccc(C)c(NC(=O)CCc2ccc(OC)cc2)c1	11.9%
Cc1cc(C)c(S(=O)(=O)/N=C2/C=C(SCC(=O)O)C(=O)c3ccccc32)cc1C	-23.3%

SMILES	inhibition
CCOC(=O)c1nn(-c2ccc(C)cc2)c(=O)c2c(N)scc12	39.4%
NC1=NC(=Nc2ccc(Cl)cc2)c2ccccc21	-3.6%
COc1ccc(S(=O)(=O)NCC(=O)N(CC(=O)NC(C)(C)C)Cc2cccs2)cc1	110% (active)
S=c1[nH]c2cc(Cl)ccc2s1	-15.2%
CNC(=O)c1nn(-c2ccc(Cl)cc2)ccc1=O	6.2%
COc1cc(OC)cc(-n2nnnc2SCC(=O)Nc2ccc(C(C)=O)cc2)c1	5.1%
Cc1[nH]n(-c2ccccc2)c(=S)c1C=NCCCN=Cc1c(C)[nH]n(-c2ccccc2)c1=S	-3.9%
COc1ccc(OC)c(NC(=O)CCNS(=O)(=O)c2cccs2)c1	0.3%
CC(=O)c1cc(NC(=O)c2ccc([N+](=O)[O-])cc2)c(=O)oc1C	-41%
COC(=O)C1CCN(C2CC(=O)N(c3cc(C)cc(C)c3)C2=O)CC1 (configuration not stated)	-1.3%
COc1cc(C(c2sc3nc(C)nn3c2O)N2CCc3ccccc3C2)cc(OC)c1OC (configuration not stated)	11.5%
CCN(CC)CCNC(=S)Nc1ccc(F)cc1	-2.1%
Oc1ccc(/C=N/Nc2cc(N3CCCC3)nc(N3CCCC3)n2)cc1	32%
Cc1c(Br)c([N+](=O)[O-])nn1CC(=O)NCc1ccccn1	101% (active)
CC1=C/C(=N\OS(=O)(=O)c2ccccc2)C(C(C)C)=CC1=O	78.5% (active)
CC(C)(C)NC(=O)CN(Cc1cccs1)C(=O)CNS(=O)(=O)c1ccccc1	-0.6%
O=C(O)C1Sc2[nH]c(=O)sc2C2c3ccc(O)cc3OC(=O)C12 (configuration not stated)	24.3%
O=C1COc2ccc(C(=O)c3ccccc3C(=O)O)cc2N1	-8.8%
CCOC(=O)N1CCN(S(=O)(=O)Cc2ccccc2)CC1	104% (active)
O=C1CCN2C=Nc3cccc4ccc1c2c34	84.5% (active)
